BRCA1 expr up: increases BRCA1 expression; actives 1.1% (n = 380,000); Potency, µM (doses to about 46.1 µM), usual class: activators; AID 624202; MCF7-BRCA1-FFLuc reporter, luminescence, 48 h; response scale: scaled: vehicle 0%, 10 µM genistein 100%; active = well fitted activation curve with a large enough effect; inconclusive = small, poorly fitted or top-dose-only effect; inactive = no such curve, though single readings can be large or run the other way; note: nearly all actives have a fitted effect of over 80% in size
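MCF7-BRCA1-FFLuc, 2000 cells/well; 2 h attach, 37 °C/5% CO2; compound 48 h; luciferase substrate 15 min; luminescence end-point. Norm. to genistein 10 microM max activation and DMSO; concentration-response curves fitted.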
TRPML1 ag: agonists of human TRPML1 channel; Q9GZU1; TRPML1-expressing cells, Ca2+ dye fluorescence, FDSS; activation, % (test concentration not listed); actives 0.12% (n = 410,000)
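Agonist activity was taken from a 110 s kinetic Ca2+ dye read on the FDSS after pinning compounds onto TRPML1-DL cells. The cells were seeded at 1,500/well with Tet inducer, incubated about 16 h, then dye-loaded at room temperature.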
TRPML1 blocker: human mucolipin-1 channel inhibition; TRPML1-inducible cells, Ca2+ dye fluorescence, FDSS; stronger effect = lower value; inhibition of EC80 agonist-evoked calcium signal; activity change, negative = inhibition, % (no concentration beside the values); actives 0.02% (n = 390,000); in the data active = activity change below about -50%; inconclusive = between about -30% and that limit;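 note: stimulus is agonist 54-4 at its EC80 concentration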
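Calcium fluorescence in TRPML1-DL cells induced overnight with Tet: a 110 s read after compound pin addition, then a 110 s antagonist read after challenge with 54-4 at 4 uM final (EC80).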
TSG101-PTAP inh: blocks PTAP/TSG101 interaction to inhibit HIV-1 budding; Q99816; Fluorescence polarization, FITC-PTAP peptide / Tsg101 binding; Potency, µM (titrated, usually from 115 µM), hits mostly inhibitors; 340,000 tested, under 10 active; AID 493005; active = well fitted inhibition curve with a large enough effect in the main read-out, with a control signal flat, not every such curve was filed as active; inconclusive = small, poorly fitted or top-dose-only effect, or effect the other way, or a change in a side signal; inactive = no such curve, though single readings can be large or run the other way
Target sequence (Q99816 whole entry, looked up): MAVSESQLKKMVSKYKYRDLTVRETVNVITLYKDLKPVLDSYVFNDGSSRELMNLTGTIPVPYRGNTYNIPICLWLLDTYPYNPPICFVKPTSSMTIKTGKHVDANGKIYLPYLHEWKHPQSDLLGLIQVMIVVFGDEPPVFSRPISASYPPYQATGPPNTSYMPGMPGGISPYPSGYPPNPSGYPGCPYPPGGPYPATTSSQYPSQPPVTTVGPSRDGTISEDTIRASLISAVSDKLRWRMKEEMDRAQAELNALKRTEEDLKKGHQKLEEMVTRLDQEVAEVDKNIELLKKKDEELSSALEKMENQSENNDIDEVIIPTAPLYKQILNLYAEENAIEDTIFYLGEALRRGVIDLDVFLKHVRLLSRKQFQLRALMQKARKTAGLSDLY
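Compounds were pin-transferred onto Tsg101 binding domain (10 uM final) in HEPES pH 7.5 buffer, then FITC-PTAP peptide was added at 50 nM final. After 20 min at RT, polarization reported peptide displacement across a qHTS concentration series.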
PKM2 act: PKM2 (human) enzyme activation. Potency, µM (highest dose often 57.5 µM), usual class: activators. purified PKM2, Kinase-Glo ATP luminescence, activation; response scale: 0% is enzyme alone, no compound. P14618. actives 0.34% (n = 260,000); active = well fitted activation curve with a large enough effect; inconclusive = small, poorly fitted or top-dose-only effect; inactive = no such curve, though single readings can be large or run the other way; note: nearly all actives have a fitted effect of over 55% in size
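hPK-M2, >95% pure; 0.1 mM ADP / 0.5 mM PEP final; imidazole pH7.2 buffer w/ 7 mM MgCl2, 50 mM KCl; 1 h RT; Kinase-Glo lum. Intermediate enzyme activity for dual inhibitor/activator qHTS.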
IL2 activator: IL-2 activation. actives 0.065% (n = 360,000). activation, % (series mostly up to about 46 µM). AID 652025. IL-2 activation reporter assay, cell-based qHTS; stimulated with anti-CD3/CD4/CD28 beads; in transgenic mouse T cells
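First, unstimulated transgenic mouse T cells were exposed to compound for 60 min. Next, anti-CD3/anti-CD4-coated beads with anti-CD28 were added. Finally, after 18 h at 37 degrees C, EGFP and DsRed were imaged.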
Numbers stand for hits. Shown are actives, neighbours in structure and some others; about 1.3% of the full set was active somewhere. Cut-off read from the data, not from the text of the source, unless noted: active = activation above about 50%; inconclusive = mostly about 30% to 49%; inactive = weaker than that.

Results for Cc1cc2ccccc2n1-c1ccc(C(=O)N2CCC(C(=O)NCc3ccccc3Cl)CC2)s1 ?
TRPML1 ag: inactive; TRPML1 blocker: inactive

Results for Cc1nc2cc(NC(=O)c3ccco3)ccc2n1C ?
BRCA1 expr up: inactive; TRPML1 ag: inactive; TRPML1 blocker: inactive; TSG101-PTAP inh: inactive; PKM2 act: inactive; IL2 activator: inactive

Results for CCOC(=O)c1ccc(CNCc2ccccc2)cc1 ?
BRCA1 expr up: 11µM; TRPML1 ag: inactive; TRPML1 blocker: inactive; TSG101-PTAP inh: inactive; PKM2 act: inactive; IL2 activator: inactive

Results for COc1ccc(C(NC(=O)COc2ccc(C#N)cc2)c2ccc(OC)cc2)cc1 ?
BRCA1 expr up: inactive; TRPML1 ag: inactive

How did CC(=O)NC(c1cccc(F)c1)c1nc(-c2cc3ccccc3o2)cs1 (stereo not given) do in these assays?
BRCA1 expr up: inactive; TRPML1 ag: inactive; IL2 activator: inactive

How did Cc1cc2nc(C)c(Cl)c(=O)n2[nH]1 do in these assays?
BRCA1 expr up: inactive; TRPML1 ag: inactive; TRPML1 blocker: inactive; TSG101-PTAP inh: inactive; PKM2 act: inactive; IL2 activator: inactive

How did Cc1ccc(NC(=O)c2ccc(OC(=O)CCN3C(=O)c4ccccc4C3=O)cc2)cc1 do in these assays?
BRCA1 expr up: 7.08µM; TRPML1 ag: inactive; TRPML1 blocker: inactive; TSG101-PTAP inh: inactive; PKM2 act: inactive; IL2 activator: inactive

How did O=[N+]([O-])c1cccc(/C=N/N2CCN(c3ccccn3)CC2)c1 do in these assays?
BRCA1 expr up: 8.91µM; TRPML1 ag: inactive; TRPML1 blocker: inactive; TSG101-PTAP inh: inactive; PKM2 act: inactive; IL2 activator: inactive

Results for CNc1ccc(/C=C2\C=Cc3ccccc32)cc1Br ?
BRCA1 expr up: inactive; TRPML1 ag: inactive

How did CCSc1nnc(Nc2ccccc2)s1 do in these assays?
BRCA1 expr up: 11µM; TRPML1 ag: inactive; TRPML1 blocker: inactive; TSG101-PTAP inh: inactive; PKM2 act: inactive; IL2 activator: inactive

What do the screens show for `COC(=O)c1ccc(NC(=O)Cn2nnc3ccccc32)cc1`?
BRCA1 expr up: 10µM; TRPML1 ag: inactive; TRPML1 blocker: inactive; TSG101-PTAP inh: inactive; PKM2 act: inactive; IL2 activator: inactive

Results for Cc1ccc(OCc2ccc(C(=O)NN)o2)c([N+](=O)[O-])c1 ?
BRCA1 expr up: inactive; TRPML1 ag: inactive; TRPML1 blocker: inactive; TSG101-PTAP inh: inactive; PKM2 act: inactive; IL2 activator: inactive

What do the screens show for `COC(=O)c1ccc(COc2ccc(C)cc2[N+](=O)[O-])o1`?
BRCA1 expr up: 5.6µM; TRPML1 ag: inactive; TRPML1 blocker: inactive; TSG101-PTAP inh: inactive; PKM2 act: inactive; IL2 activator: inactive

How did COc1ccc(NC(=O)Nc2ccc3c(c2)CCC3)cc1 do in these assays?
BRCA1 expr up: 2.51µM; TRPML1 ag: inactive; TRPML1 blocker: inactive; TSG101-PTAP inh: inactive; PKM2 act: inactive; IL2 activator: inactive

How did Cc1cccc(C(=O)Nc2cccc(C(=O)OCc3cc(=O)n4c5c(sc4n3)CCCC5)c2)c1 do in these assays?
TRPML1 ag: inactive; TRPML1 blocker: inactive

How did CCC(=O)c1ccc(OCc2ccccc2)c(OC)c1 do in these assays?
BRCA1 expr up: 6.3µM; TRPML1 ag: inactive; TRPML1 blocker: inactive; TSG101-PTAP inh: inactive; PKM2 act: inactive; IL2 activator: inactive

What do the screens show for `O=S(=O)(NCc1cccnc1)c1cccn1-c1ncc(C(F)(F)F)cc1Cl`?
BRCA1 expr up: inactive; TRPML1 ag: inactive; TRPML1 blocker: inactive; TSG101-PTAP inh: inactive; PKM2 act: 22.4µM; IL2 activator: inactive

Results for Cc1ccnc(SCC(=O)c2cc3ccccc3o2)n1 ?
BRCA1 expr up: 8.9µM; TRPML1 ag: inactive; TRPML1 blocker: inactive; TSG101-PTAP inh: inactive; PKM2 act: inactive; IL2 activator: inactive

What do the screens show for `O=C(CN1CCN(Cc2ccccc2Cl)C1=O)NC1CCCCCC1`?
BRCA1 expr up: 11µM; TRPML1 ag: inactive; TRPML1 blocker: inactive; TSG101-PTAP inh: inactive; PKM2 act: inactive; IL2 activator: inactive
